# KB-3-1 cytotox = kills parental KB-3-1 adenocarcinoma cells | Potency, µM (titrated, usually from 46.1 µM), actives largely listed as cytotoxic | 400,000 tested, 1.4% active | KB-3-1 viability, CellTiter-Glo ATP luminescence, 72 h; also: nearly all actives have a fitted effect of over 60% in size
#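 KB-3-1 cells, DMEM (no phenol red) + 10% FBS; compound by pin transfer, 72 h, 37 °C. Readout: CellTiter-Glo luminescence after 10 min. Data normalized, curve-fitted.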
# HT1080 IDH1KD tx = kills HT-1080 cells with IDH1 knockdown. HT-1080 IDH1 knockdown viability, ATP luminescence, 48 h. Potency, µM (titrated, usually from 46.1 µM), hits mostly cytotoxic. 360,000 tested, 2% active. AID 686971
#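 Using the IDH1-knockdown HT-1080 line run in the same batch and compound series as the NT line, viability after 48 h at 37 °C was determined by CellTiter-Glo luminescence and expressed as % activity.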
# TDP1 cell noCPT = qHTS for Inhibitors of human tyrosyl-DNA phosphodiesterase 1 (TDP1): qHTS in cells in absence of CPT | DT40 Tdp1-/- hTDP1 cells, no CPT, ATP luminescence, 48 h | Potency, µM (highest dose often 46.2 µM), actives largely listed as inhibitors | 420,000 tested, 15% active; also: nearly all actives have a fitted effect of over 55% in size
#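 Chicken DT40 Tdp1-/- cells complemented with human TDP1, screened without camptothecin (DMSO vehicle only), 400 cells/well. Compounds pin-transferred, cells incubated at 37 °C for at least 48 hr. Growth read as ATP-dependent luminescence (CellTiter-Glo, 30 min at RT).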
# DT40 TDP1 CPT = growth inhibition of DT40 Tdp1-/-;hTDP1 cells with camptothecin (screen for TDP1 inhibitors); chicken DT40 Tdp1-/-;hTDP1 cells + 20 nM CPT, ATP luminescence, 48 h; Potency, µM (doses to about 46.2 µM), most hits filed as inhibitors; 420,000 tested, 12% active; AID 686979; also: nearly all actives have a fitted effect of over 55% in size
#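 Cell growth measured by CellTiter-Glo luminescence after a minimum 48 h, 37 C compound exposure with 20 nM CPT in Tdp1-knockout DT40 cells stably expressing hTDP1, seeded 400/well; qHTS titration format.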
# HT1080NT lethal = kills 2HG-producing HT-1080-NT fibrosarcoma cells; HT-1080-NT fibrosarcoma viability, CellTiter-Glo ATP luminescence, 48 h; Potency, µM (doses to about 46.1 µM), most hits filed as cytotoxic; 360,000 tested, 1.6% active; AID 686970;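 also: NT is the 2HG producing partner of a matched IDH1 knockdown line; nearly all actives have a fitted effect of over 55% in size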
#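 HT-1080-NT; 750 cells/well; 5% FBS RPMI; 48 h compound, 37 degrees C; CellTiter-Glo luminescence; curve fitting and curve-class assignment.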
# KB-V1 cytotox = kills drug-selected multidrug resistant KB-V1 cells; KB-V1 MDR cells viability, CellTiter-Glo, 72 h; Potency, µM (doses to about 46.1 µM), hits mostly cytotoxic; 400,000 tested, 3.4% active; AID 1347076; also: nearly all actives have a fitted effect of over 60% in size
#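 Cells of the MDR subline KB-V1 are plated, dosed with compound at multiple concentrations, and incubated 72 h at 37 degrees C; CellTiter-Glo is then added and luminescence read after 10 min.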
# Hits are given with their value; - = inactive; ? = inconclusive; . = no result shown; ! = not confirmed by another sample. Shown are actives, neighbours in structure and some others; about 19% of the full set was active somewhere. Calls follow the shape of the dose curve; as a rule, active = well fitted curve in the direction sought with a large enough effect; inconclusive = small, poorly fitted or top-dose-only effect, or another doubt; inactive = no such curve, though single readings can be large; an effect the other way counts as inactive or inconclusive.
SMILES,KB-3-1 cytotox,HT1080 IDH1KD tx,TDP1 cell noCPT,DT40 TDP1 CPT,HT1080NT lethal,KB-V1 cytotox
COc1ccc(-n2c(CCc3ccccc3)nnc2SCC(=O)c2ccccc2)cc1,?,-,?,?,-,9.2µM
CCn1c(CC(=O)Nc2cccc(Cl)c2Cl)nnc1SCCOc1ccc(OC)cc1,-,-,-,-,-,21µM
CCOc1ccc2oc(C(=O)NC3CCN(Cc4ccccc4)CC3)c(C)c2c1,?,?,5.2µM,3.7µM,?,?
C=CCN1C(=O)N(c2ccc(F)cc2)C(=O)C1CC(=O)Nc1ccc(Cl)cc1 (stereo not drawn),-,-,-,-,-,-
Cc1ccccc1NC(=O)c1cccc2nc3ccccc3nc12,?,-,23µM,?,-,?
Cc1c(C(=O)NCc2cccc(Cl)c2)sc2nc[nH]c(=O)c12,-,.,?,?,.,-
COCC(=O)N1CCC2(CC1)CN(C(=O)Nc1ccc(OC)cc1)C2,.,.,-,-,.,.
Oc1ccc(C=NNc2nc3ccccc3s2)c(O)c1,?,?,4.11µM,3.66µM,?,-
N#CC1(Nc2ccc([N+](=O)[O-])cc2)CCCC1,-,-,-,-,-,?
COCCCNC(=O)c1cnc2c(-c3ccc(F)cc3)c(C)nn2c1C,-,.,?,-,.,-
COc1ccc(OC(F)(F)F)cc1CC1(C)C(=O)Nc2cccc(Cl)c21 (stereo not drawn),-,-,15µM,?,?,-
O=C(O)c1cc(O)c2c(c1)C(=O)c1cc(O)cc(O)c1C2=O,-,-,14.6µM!,13µM!,-,-
COc1ccc(N2CCN(c3nc4ccccc4nc3NS(=O)(=O)c3ccccc3)CC2)cc1,-,-,-,-,-,-
CC(C)CN(C(=O)COc1ccc(C(C)(C)C)cc1)C1CCS(=O)(=O)C1 (stereo not drawn),-,-,23µM,-,-,?
COc1cccc(-c2c(-c3cc(OC)cc(OC)c3)n(C)c3ccc(-c4ccc(OC)nc4)cc23)c1,-,-,16µM,18µM,-,?
CN1CCC(Oc2ccc(Sc3ccccc3)cc2)CC1,?,-,23µM,?,-,?
CN(CC(=O)Nc1cccc(F)c1)CC(=O)N1CCCCC1,-,-,-,-,-,-
O=C(COc1ccccc1[N+](=O)[O-])N1CCC(Cc2ccccc2)CC1,-,-,-,-,-,?
CCOC(=O)C1(C)CCN1C(=O)c1ccc(OC)c(C(F)(F)F)c1 (stereo not drawn),-,-,?,?,-,-
COc1ccc(-c2nc3n(n2)C(c2ccc(OC)cc2)C(C(=O)Nc2cccnc2)=C(C)N3)cc1 (stereo not drawn),-,.,-,-,.,-
COc1ccccc1CCNC(=O)c1cc2c(=O)n3cccc(C)c3nc2n1C,.,.,-,-,.,.
O=c1[nH]c(=O)n([C@H]2C[C@H](O)[C@@H](CO)O2)cc1Br,-,-,?,?,?,-
CCn1c(/C=C/c2ccccc2C)nc2ccccc2c1=O,-,-,?,?,-,-
COc1ccc(CCNc2nc(-c3ccco3)cc(C(F)(F)F)n2)cc1OC,-,-,?,?,-,-
COc1cccc(C(=O)Nc2ccccc2OCc2cc(=O)n3cc(C)ccc3n2)c1,-,.,?,-,.,-
SMILES,KB-3-1 cytotox,HT1080 IDH1KD tx,TDP1 cell noCPT,DT40 TDP1 CPT,HT1080NT lethal,KB-V1 cytotox
COC(=O)c1sc(NC(=O)c2cc3c(s2)CCCC3)nc1C,-,-,21µM,-,-,-
N#Cc1nc(-c2ccc(F)cc2)oc1NCc1ccccc1,-,-,?,?,-,-
CC1CCCN(CCCNC(=O)Cn2ncc3c([nH]c4ccccc43)c2=O)C1 (stereo not drawn),-,.,-,-,.,?
Fc1ccc(/C=N/Nc2nnnn2-c2ccccc2)cc1,-,-,-,-,?,-
C[C@H](CO)N1C[C@H](C)[C@@H](CN(C)Cc2ccc3c(c2)OCO3)Oc2c(NC(=O)Cc3ccccc3)cccc2C1=O,?,?,20.6µM,23.1µM,?,-
CCc1nc(-n2[nH]c(=O)c3ccccc3c2=O)c2c3c(sc2n1)CCCC3,?,-,-,-,-,-
CN(C(=O)COC(=O)c1ccc(=O)n(Cc2ccccc2)n1)c1ccccc1,-,-,18.4µM,14.6µM,-,-
COc1ccc(OC)c(NC(=O)c2cc(-c3ccc(F)cc3OC(C)C)n[nH]2)c1,-,-,21µM,16µM,-,-
O=C(Cn1nc(-c2ccc(Cl)cc2)c2ccccc2c1=O)Nc1cccc(Br)c1,-,.,-,-,.,-
CC(=O)Cn1cnc2c(sc3nc(C)cc(C)c32)c1=O,?,-,?,-,?,-

# From PubChem BioAssay
